# According to the supplement of paper PMC6555819:
# Assays:
# Experiment in all cases: PBM binding z-score (relative to random genomic background probes); higher = stronger binding; sequences stand for … in GC…GCGATTGACAGCGTAGAATGAAGG
# [1] = tested on: RARb homodimer (NR concentration 270 nM)
# Summary of the method: (§1)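 Regression normalization was applied to scanned fluorescence from custom Agilent 4×180K protein-binding microarrays. Before scanning, arrays were incubated 1 h with ligand-free nuclear receptor dimers, and binding was detected with antibodies against each partner (one per run). Binding z-scores use the random background probes as reference.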
# [2] = tested on: RARg:RXRa (NR concentration 270 nM, RXRa partner concentration 90 nM)
# Summary of the method: as §1
# [3] = tested on: RARg homodimer (NR concentration 270 nM)
# Summary of the method: as §1
# [4] = tested on: RXRa DBDmut IVT, anti-RXR (DBD mutation: RXRa K156A/R161A, NR concentration 90 nM)
# Summary of the method: as §1
# [5] = tested on: RXRa homodimer (NR concentration 180 nM)
# Summary of the method: as §1
# [6] = tested on: THRa:RXRa (NR concentration 90 nM, RXRa partner concentration 90 nM)
# Summary of the method: as §1
# [7] = tested on: THRa homodimer (NR concentration 90 nM)
# Summary of the method: as §1
# [8] = tested on: VDR homodimer (NR concentration 270 nM)
# Summary of the method: as §1
Sequence,PBM binding z-score [1],PBM binding z-score [2],PBM binding z-score [3],PBM binding z-score [4],PBM binding z-score [5],PBM binding z-score [6],PBM binding z-score [7],PBM binding z-score [8]
TCTTGTAGATCAAAGGTTATGAAAGCCGAAGCCT,1.25,1.65,0.684,0.966,3.08,1.46,-0.27,0.204
CCTCGGAGGCCAACAGGAGGTCAGAGCTGCCAGA,3.63,4.76,3.41,-0.221,2.34,2.41,0.431,0.821
CCTAGTTGGTCAGGAGGTCAAACACCGGATATGA,4.15,5.37,4.68,1.15,5.72,3.5,1.99,3.16
AGAATGAGGTTATACGTAGATCAGGGTAGAAAGT,1.33,1.82,1.34,1.81,2.24,2.42,0.874,1.21
TCTGCGAGGTCAACGATGGTCAGCTAATCTGCTA,4.5,6.57,7.19,3.91,7.18,4.26,2.92,3.6
CAGCCTAGGTAAGGGCCAGTATAGGAGGAACGTT,-0.166,-0.284,0.264,-1.12,-0.418,-0.373,-0.773,-0.434
ATCTCTCGGTAACAAGTTCAGTGAAAGAGAGGAC,1.84,0.867,1.2,0.226,0.539,0.976,0.753,2.29
TGACTGAGGTTATAAGATCAGGGAACGTTGCAAA,0.146,1.59,0.985,0.64,1.87,1.58,-0.016,0.435
GCTAGCAGGCCATTTGGCTCACTCAATGACGGGC,-1.05,-0.42,-0.0728,0.0311,-0.355,-1.69,-1.04,-0.733
CGTCCAAGGTCATAGGAGGTCAGTAAAGACAGAT,5.26,6.85,7.38,4.16,6.73,5.25,3.1,4.5
CGTCCAATGTCAAAGGTCAGTGAAGAGATGACGG,4.3,5.61,5.43,1.04,6.57,2.97,0.388,1.07
CAAACTAGGTCACGAAAGGTGAAAGTCGAATGAC,4.73,5.68,6.37,1.59,5.25,4.82,1.92,0.591
TAGCCTAGGTCATTGGGCCTGTATAGTACGCATC,2.84,3.78,4.29,1.59,3.33,2.74,0.697,1.12
TCGAGTAGGTTAGGGGCATTCCGAATGGCGTCGA,0.646,0.44,-0.221,0.278,0.54,0.556,-0.0824,0.859
GCTCGGAGGACACGGTCAGAGCTTTGTCCGTAGA,1.35,0.822,1.71,0.29,-0.503,1.36,0.245,-0.453
GGAACGAGGGCAAGTTGATAGGAGAGTTTGATGG,1.61,1.72,2.08,2.4,0.681,1.27,0.249,2.23
CAAACTAGGTCAAAGGTCAAAGTGGAGCCAACCA,4.96,8.91,7.43,3.12,10.1,4.71,1.88,3.27
TCTATTAGTTGAAGGACAACCGACGAGTCCGTTT,0.756,0.368,0.728,2.05,0.435,0.552,0.684,1.62
GTACCAAGGTGAATAGGTGGTTGATGAGTAGGCG,0.863,0.652,0.628,-0.536,0.63,1.3,0.799,-0.0991

Sequence,PBM binding z-score [1],PBM binding z-score [2],PBM binding z-score [3],PBM binding z-score [4],PBM binding z-score [5],PBM binding z-score [6],PBM binding z-score [7],PBM binding z-score [8]
AGAATGAGGTAACCAAAGATCAGGGAAACGCTTG,-0.385,0.568,0.561,-0.346,0.827,2.05,0.539,-0.262
ACAGCCAGGTGATGAAGGTAACTCAGGCTATCAT,-0.0957,-0.0664,0.0616,-0.658,0.21,1.1,0.166,-0.584
AGAATGAGGTTACCAAAGATCAGGGAGACGCTTG,0.689,2.21,1.8,1.28,2.77,2.86,0.711,0.443
TCCTATAGGTAAACAGGTGAAAGTCCGTAAGTTA,0.829,0.269,0.132,1.06,0.667,0.77,0.418,0.275
TCTTGTAGATCAACAGGAGGTTGAGAAAGATCGA,-0.533,0.156,-0.228,0.313,0.301,-0.174,-0.919,-0.475
ATCGAAAGGTCGTGAGCTGAGTATACAGAAAGGC,2.17,4.41,3.74,0.921,5.11,2.31,-0.456,0.299
ATACCAAGGTGATCATGAGGTCGTTGATACTAAC,1.85,2.23,1.18,1.08,1.75,3.55,2.94,3.15
TCAGACAGGTGAAGGTAACCCAGGTACGCAGTCG,1.25,0.745,0.803,0.992,1.29,1.48,0.57,0.454
TCGAATAGGTTACCAATGGGGCATTCAGCTTTCT,1.21,2.11,0.782,1.09,1.39,0.655,-0.381,-0.151
TCGAGTTGGTCAAAGGTCACACACTCGAAATGCG,4.92,6.93,5.89,2.1,8.01,3.94,1.19,2.78
ATCGAAAGGTCGAAGGTGAATATACCCACCCGAA,2.61,4.63,3.68,1.35,5.69,2.52,0.227,0.834
CCTATTAGTTGACCATAAGGGCAAACGAAGCTCG,1.93,1.48,1.31,0.782,0.751,1.72,1.08,1.01
ATCTCTAGGTAACAAGTTCAGTAAAAGAGAGGAC,2.18,1.21,1.6,1.08,1.1,1.85,1.12,2.15
TCTTGTAGATCAAGAAGGTTAAGAAAGCCTGAGT,0.784,0.407,0.315,0.387,0.863,0.451,-0.553,0.21
CCTATTAGTTGACCATAAGGGCAGCCGAAGCTCG,1.55,0.749,0.64,0.252,0.392,1.36,0.892,0.242
TAGAGTAGGTTAGTCGGGGCATTCAGCCAACATA,0.711,0.539,0.52,-0.0578,0.327,1.42,0.443,1.03
CGTCCAAGGTCATAGGAGGGCAGTGAAGACAGAT,4.01,5.77,5.89,3.81,5.44,4.83,2.17,3.3
CGTCCAAGGTCAGAGAGCTCAGTGAATGCCGAGT,3.53,4.54,5.24,2.67,3.25,3.14,1.42,1.5
TAGCCTAGGTCATTGGGCCCGTATAGTACGCATC,2.73,3.69,4.06,1.8,2.68,3.01,1.43,0.994

Sequence,PBM binding z-score [1],PBM binding z-score [2],PBM binding z-score [3],PBM binding z-score [4],PBM binding z-score [5],PBM binding z-score [6],PBM binding z-score [7],PBM binding z-score [8]
ATATGTAGGTTCTCGGGTCATTCAGTTTGCGCAT,2.61,2.47,1.7,2.28,2.88,3.46,3.29,4.65
TAGGCTAGGTCATTCAGGGGCCAGTATAGAAAGC,3.57,6.42,4.85,1.71,3.26,3.7,0.658,1.95
CCTACTGGGCCATTCAGAGGTCATTCATCATATG,4.11,4.47,2.94,0.971,3.37,3.14,1.51,3.85
CCTACTGTGCCATCAGGTCATTGATATCAACGTT,2.98,2.18,1.93,1.69,1.53,3.64,3.95,2.39
TCTGGTTGGTCAAAGGTCACACACTCGAAATGCG,4.94,7.36,6.25,1.79,8.3,4.07,2.65,3.34
CGTCCAAGGTCATAGGAGGTCAGTGACGACAGAT,5.23,6.83,7.27,4.28,7.54,5.3,3.25,4.76
GATACACGGTCAGCTAGAGGCCAGAGTATGGAAA,1.9,2.39,2.33,-0.51,0.403,0.349,-0.599,-0.244
CCTTACGGGTCACTGACAGGTTATCGCATTTGGA,3.3,5.91,4.66,1.9,5.05,3.02,0.17,0.982
CCTGCTAGGTCATGGTCAACTAATCTACAGTATG,3.37,4.23,5.18,1.75,2.88,3.26,1.41,0.335
CGTCCAAGGTCATAGGAGGTCCGTGAAGACAGAT,3.8,5.84,5.85,3.86,6.02,4.51,2.24,3.33
CCTACTGGGCGATCAGGTCATTGATATCAACGTT,2.23,1.35,1.37,0.269,1.02,2.74,2.18,1.53
CGAATTAGGTCAGAACAGGACAGTGAAGGATGAT,2.36,2.65,3.43,0.886,1.29,3.86,1.01,0.142
TCTAGCATGCCAGAGGGTCACTCAAGAGGTACGG,2.71,2.48,2.22,0.0251,2.7,1.7,-0.281,0.555
CCGAGTGGGGCATAAGGTTACCATAAGCCAGCCC,1.32,1.46,0.809,-0.545,1.22,2.01,1.09,0.036
CCTTACGGGTCACGAGGCTATAGCACGACGAGCG,3.24,5.45,5,0.992,6.22,3.16,0.466,0.849
ATCTCTAGGTAACCAAGTTCAGCGAATGCCGAAC,1.63,1.03,1.06,0.597,0.733,1.51,0.797,2.79
TCTTGTAGATCCAGCAGGTTAAGAAAGCCTGAGT,-0.0215,-0.196,-0.399,0.513,0.171,0.192,-0.236,-0.224
CAATCTAGGTCAAGGTCAAAGTCGGTTTGTGCCA,5.05,5.89,6.37,3.25,5.61,4.65,4.37,4.3
CGAACTAGGTAATTGACAGGACAGTGAATAGTAA,0.027,0.00313,0.198,0.0767,-0.137,0.166,-0.0579,-0.054
